Data on 40 compounds can be found in PubChem BioAssay (NCATS).

Results filed as inconclusive are left out. Entries that show only a call come without a potency. Calls of active or inactive are those of the source. Calls come from the whole dose curve; as a rule, active = well fitted inhibition curve with a large enough effect; inconclusive = small, poorly fitted or top-dose-only effect; inactive = no such curve, though single readings can be large or run the other way.
Potency is the fitted concentration of half-maximal effect.

The nature of this assay: qHTS for Inhibitors of ATXN expression: Validation (AID 588378). Note: nearly all actives have a fitted effect of over 75% in size. The conditions noted are these: cell-based ATXN2 expression reporter assay, luminescence; series mostly up to 57.1 µM. From the text:
Spinocerebellar ataxia type 2 (SCA2) is a multisystem neurodegenerative disease caused by a dominantly-acting mutation leading to expansion of a polyQ domain in the ataxin-2 protein (ATXN2). SCA2 patients develop progressive ataxia and later lose function in other neuronal systems. Prominent parkinsonian signs develop in some patients. Similar to many neurodegenerative disorders, no symptomatic or disease-modifying treatments are known.
The primary objective of project is to identify compounds inhibiting ATXN2 expression and to test them for efficacy in SCA2 mouse models. To this end, in a collaboration between Dr. Daniel Scoles and scientists at NCGC, a cell-based assay adapted to high-throughput screening has been developed to screen the NIH Molecular Libraries Small Molecule Repository (MLSMR).
NIH Chemical Genomics Center [NCGC]
NIH Molecular Libraries Probe Centers Network [MLPCN]
Assay Submitter (PI): Stefan Pulst and Daniel Scoles, University of Utah
4 ul of HEK293-ATXN2-FFLuc cell suspension (TBD cells/microL in phenol-red free DMEM) are dispensed into Greiner white solid bottom 1536-well assay plates, yielding a final well density of TBD cells/well. Plates are incubated for 2 hrs at 37 degrees C in 5% humidified CO2 to allow cell attachment. Compounds are then transferred via Kalypsys pin tool equipped with 1536-pin array (10nl slotted pins, V&P Scientific, San Diego, CA). In addition, duplicate serial dilutions of the control compounds ChemBridge 5553825, a previously identified ATXN2 expression inhibitor, and a known luciferase inhibitor, are pin-transferred. After incubation at 37 degrees C in 5% humidified CO2 for 24 hrs, CellTiter-Fluor reagent (1 ul) (Promega, Madison, WI) is then added and plates are incubated for 30 minutes, before being transferred to a ViewLux high-throughput CCD imager (PerkinElmer), wherein single end-point fluorescence measurements are acquired using the 405 nm excitation/525 nm emission filter set to assess cell viability. Next, Bright-Glo luciferase substrate detection reagent (3 ul) (Promega, Madison, WI) is added to each well and incubated for an additional 5 minutes. Luminescence is then measured on the ViewLux imager equipped with a clear emission filter using a 2 sec exposure.
In general terms: qHTS replaces the single test concentration by a dilution series.
As to `COC(=O)C(N)Cc1ccc(Cl)cc1` (stereo not given), the Potency result was “inactive”.
As to `NCCCNCCCCNCCCN`, the Potency result was “inactive”.
`CCSC(=N)N`: the Potency entry is “inactive”.
As to `O=C(O)C1CCNCC1`, the Potency result was “inactive”.
Take `C[C@H](O)C(=O)C1=Nc2c(nc(N)[nH]c2=O)NC1`: the Potency result was “inactive”.
On to `O=c1onc2n1-c1cc(Br)ccc1OC2`, for which the Potency result was “inactive”.
Consider `CC(N)=O`, for which the Potency result was “inactive”.
`N[C@@H](CS(=O)O)C(=O)O`: the Potency result is “inactive”.
`NCCCCN`: the Potency entry is “inactive”.
The same measure for `N=C(N)c1ccccc1`: “inactive”; for `CC(C)NC[C@H](O)COc1ccc(CC(N)=O)cc1`: “inactive”.
Take `CC[n+]1c(/C=C/C=C2/N(C)c3ccccc3C2(C)C)sc2ccccc21`: the Potency was 0.891 µM (active).
Turning to `C#CC(N)CCC(=O)O` (stereo not given), the Potency result was “inactive”.
Turning to `O=C(O)/C=C/c1ccc(O)c(O)c1`, the Potency entry is “inactive”.
The same measure for `CN1CCCC1CCOC(C)(c1ccccc1)c1ccc(Cl)cc1` (stereo not given): 12.6 µM (active); for `Cc1nc(N=Nc2cc(S(=O)(=O)O)c3cc([N+](=O)[O-])cc(S(=O)(=O)O)c3c2)c(COP(=O)(O)O)c(C=O)c1O`: “inactive”; for `CC(=O)/C(C)=N/O`: “inactive”.
Turning to `COC(=O)C(C)(N)Cc1ccc(O)cc1` (stereo not given), the Potency entry was “inactive”.
As to `NC(N)=NC(N)=Nc1ccccc1`, the Potency result is “inactive”.
Turning to `COc1ccc(CCN(C)CCc2ccc(OC)c(OC)c2)cc1OC`, the Potency result is “inactive”.
Regarding `NCCC1CCCC(CCN)N1` (stereo not given), the Potency result is “inactive”.
Regarding `O=c1[nH]c2ccccc2c2ccccc12`, the Potency entry was “inactive”.
As to `NC(=O)c1ccccc1`, the Potency result is “inactive”.
In the case of `O=C(OCCN1CCOCC1)C1(c2ccccc2)CCCCC1`, the Potency result is “inactive”.
The same measure for `OC[C@H]1O[C@H](n2cnc3c(N[C@H]4CCC[C@@H]4O)ncnc32)[C@H](O)[C@@H]1O`: “inactive”; for `O=C(O)c1cc2cc(F)ccc2[nH]1`: “inactive”; for `CC(=O)C(C)=O`: “inactive”.
The same measure for `N#Cc1cc2nc(O)c(O)nc2cc1[N+](=O)[O-]`: “inactive”; for `CCC1(O)CC2CN(CCc3c([nH]c4ccccc34)[C@@](C(=O)OC)(c3cc4c(cc3OC)N(C=O)C3[C@]45CCN4CC=C[C@@](CC)([C@@H](OC(C)=O)[C@]3(O)C(=O)OC)[C@H]45)C2)C1` (stereo not given in full): “inactive”; for `O=C(O)Cc1ccc(O)c(O)c1`: “inactive”.
The same measure for `CC(=O)NCCc1c[nH]c2ccc(O)cc12`: “inactive”; for `COc1cc(/C=C(\C#N)C(=O)c2ccc(O)c(O)c2)cc(I)c1O`: “inactive”; for `CC[C@@H]1Cc2cc(O)ccc2C2=C1c1ccc(O)cc1C[C@H]2CC`: 15.8 µM (active).
With `Cc1cccc(C)c1OCC(N)C(C)C` (stereo not given), the Potency result was “inactive”.
The same measure for `O=c1ccc2c(OCCCCc3ccccc3)c3ccoc3cc2o1`: “inactive”; for `O=C(O)C1=CCCNC1`: “inactive”.
With `CN(CC[C@@H](Oc1ccc(C(F)(F)F)cc1)c1ccccc1)CC(=O)O`, the Potency entry was “inactive”.
As for `CCCCCCCCCCCCCCCCCCOC[C@H](COP(=O)([O-])OCC[N+](C)(C)C)OC`, the Potency result is “inactive”.
The same measure for `N[C@H](C(=O)O)c1cc(O)cc(O)c1`: “inactive”; for `Nc1ncnc2c1ncn2C1CCCO1` (stereo not given): “inactive”.
